Out of some 47,000 compounds screened, about 200 (0.43%) were called active. About 1% were inconclusive and are not listed. This is one part of a sample in which actives are shown more often than they occur.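 The calls were made as follows: active = inhibition of aggregate fluorescence above about 70%, also judged a hit by eye on the cell image (limit read from the data, passing the limit was not always enough); inconclusive = no rule stated for this call; inactive = not judged a hit on image review.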

The experiment is described as follows: clearance of mutant huntingtin inclusions, primary screen, imaging, HeLa Exon1htt(103Q)mCFP, confocal imaging (AID 853).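 Also: cells exposed to compound for three days before fixation.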 The note with it: aggregate imaging, at 1.5 µM; fraction fluorescence in grains: measured here: aggregate grain fluorescence fraction, stronger effect = lower value; inhibition: stronger effect = higher value, zero = plate's median compound well.
`COc1ccc(N(CC(=O)NC2CCCCC2)C(=O)CNC(=O)c2ccco2)c(OC)c1`: the fraction fluorescence in grains is 22.1 and the inhibition was -26.1% (inactive).
Regarding `Cc1ccc(CCN2CC(C(=O)O)CC2=O)cc1` (configuration not stated), the fraction fluorescence in grains came out at 14.7 and the inhibition was 30.2% (inactive).
For `Cc1ccn(C(CC(=O)c2ccc(Br)cc2)C(=O)O)n1` (configuration not stated), the fraction fluorescence in grains came to 10.2 and the inhibition is 68.3% (inactive).
Consider `Cc1cccc(N(C(=O)Cc2cccs2)C(C(=O)NC2CCCC2)c2ccsc2)c1` (configuration not stated), for which the fraction fluorescence in grains is 20.3 and the inhibition was 34% (inactive).
Take `CN(C)/C=C(\C#N)C(=O)c1cccnc1Oc1cccc(F)c1`: the fraction fluorescence in grains turned out to be 38.8 and the inhibition was -0.9% (inactive).
The like results for `Cc1cc(OCCN2CCCC2)ccc1C(C)C` were, in that order, 38.3 and -2.5% (inactive).
Turning to `Cc1nc2nc(C)c(CCC(=O)N3CCN(c4ccccc4)CC3)c(C)n2n1`, the fraction fluorescence in grains came to 38.5 and the inhibition is -21.5% (inactive).
The like results for `COc1ccc(OC)c(/C=N/NC(=O)CSc2nnc(C)n2-c2ccccc2)c1` were, in that order, 32.4 and -7.5% (inactive).
The like results for `c1ccc(-c2noc(-c3cccs3)n2)nc1` were, in that order, 20.2 and -19.7% (inactive).
The like results for `Fc1cnc(N2CCOCC2)nc1NCc1ccccc1` were, in that order, 12.4 and 35.6% (inactive).
In the case of `COc1cc(/C=C(\C#N)c2nc3c(s2)CC(C)CC3)ccc1O` (configuration not stated), the fraction fluorescence in grains was 38.1 and the inhibition is 4% (inactive).
Take `Clc1ccccc1-c1cc(COc2ccc3ccccc3c2)no1`: the fraction fluorescence in grains was 33.9 and the inhibition is 11.8% (inactive).
As for `COc1ccc(C2C(C(C)=O)=C(O)C(=O)N2Cc2cccnc2)cc1` (configuration not stated), the fraction fluorescence in grains worked out at 15.5 and the inhibition was 17.5% (inactive).
For `O=C(CSc1nnc(-c2cccs2)n1Cc1ccccc1)N1CCc2ccccc2C1`, the fraction fluorescence in grains was determined as 52.6 and the inhibition is -33.1% (inactive).
Take `O=C(Oc1cccnc1)c1cc2ccccc2oc1=O`: the fraction fluorescence in grains was 21 and the inhibition was -5.6% (inactive).
Consider `O=C(NCCSCc1ccccc1)c1ccc(Cl)c(S(=O)(=O)N2CCOCC2)c1`, for which the fraction fluorescence in grains is 25.6 and the inhibition is -28.1% (inactive).
For `Cc1cccc(N2CCN(C(=O)CN(C)S(=O)(=O)c3ccc4c(c3)CCC(=O)N4)CC2)c1C`, the fraction fluorescence in grains was 43.8 and the inhibition was -18.5% (inactive).
Taken in the same sequence, the figures for `COc1ccccc1-c1nnc(SCC(=O)Nc2ccccc2)o1` were 4.28 and 73.5% (active).
As for `COCCOC(=O)C1=C(C)NC(=O)NC1c1ccc(Cl)cc1` (configuration not stated), the fraction fluorescence in grains turned out to be 28.5 and the inhibition was 33.5% (inactive).
`Cc1cc(C)cc(NC(=O)c2cccc(NC(=O)C3C4CC5OC(=O)C3C5C4)c2)c1` (configuration not stated): the fraction fluorescence in grains worked out at 31 and the inhibition is -31.4% (inactive).
As for `O=C(c1ccc(F)cc1)c1c[nH]c(C(=O)NCc2cccnc2)c1`, the fraction fluorescence in grains came out at 38.1 and the inhibition was 1% (inactive).
Regarding `O=c1[nH]c(=O)n(Cc2ccco2)c2c1C(C(F)(F)F)(C(F)(F)F)N=C(c1ccco1)N2`, the fraction fluorescence in grains was determined as 27 and the inhibition was 36.4% (inactive).
With `O=C(NCCCCc1ccccc1)C1CC(c2ccc([N+](=O)[O-])cc2)=NO1` (configuration not stated), the fraction fluorescence in grains is 23.6 and the inhibition is 39.3% (inactive).
Consider `COc1cc(C2CC(=O)c3cnc(NC(C)=O)nc3C2)cc(OC)c1OC` (configuration not stated), for which the fraction fluorescence in grains worked out at 28.1 and the inhibition is -57.9% (inactive).
As to `Cc1cccc(-c2nc3c(c(SCC(=O)N4CCOCC4)n2)CCCC3)c1`, the fraction fluorescence in grains stood at 18.5 and the inhibition is -1.6% (inactive).
Regarding `Cc1ccccc1CS(=O)(=O)CC1(O)CCN(C(=O)c2cccc(C(F)(F)F)c2)CC1`, the fraction fluorescence in grains stood at 32.9 and the inhibition is 14.5% (inactive).
As to `CCCC(=O)Nc1nc2ccc(NC(=O)c3cccnc3)cc2s1`, the fraction fluorescence in grains was found to be 48.5 and the inhibition was -19% (inactive).
Taken in the same sequence, the figures for `CC1(C)CC(=O)C(C=NCCN2CCN(C(=S)Nc3cccc(Cl)c3)CC2)=C(O)C1` were 25.7 and 12.3% (inactive).
With `CCCCCCNC(=O)CSc1nccn1Cc1ccccc1`, the fraction fluorescence in grains was 18.3 and the inhibition was 7.5% (inactive).
Turning to `C=CCn1c(-c2ccc3[nH]c(C)c(C)c3c2)n[nH]c1=S`, the fraction fluorescence in grains came out at 89.3 and the inhibition was -112% (inactive).
The like results for `COc1ccccc1-c1nnc(SCC(=O)Nc2cc(C)on2)o1` were, in that order, 16.4 and 15.8% (inactive).
The like results for `Cc1ccc(C2C(C#N)C(C#N)N3CCCN23)cc1` (configuration not stated) were, in that order, 23.7 and 40.7% (inactive).
Taken in the same sequence, the figures for `O=C(NCCCNCc1ccccc1)c1ccc(/C=N/O)nc1` were 39.1 and 3.6% (inactive).
Turning to `Cn1cnc2c1c(=O)n(Cc1c(Cl)cccc1Cl)c(=O)n2C`, the fraction fluorescence in grains was found to be 24.1 and the inhibition is -22.3% (inactive).
Regarding `O=C(O)c1ccc(NS(=O)(=O)c2cccc3nsnc23)cc1`, the fraction fluorescence in grains was found to be 5.36 and the inhibition was 70.5% (active).
Take `CCN1C(=O)/C(=C2/Sc3ccc(OC)cc3N2C)SC1=Nc1ccc(C)cc1`: the fraction fluorescence in grains was found to be 17.9 and the inhibition was -1.7% (inactive).
For the compound `COc1ccc(CNC(=O)C2CCC(CNc3c(N4CCOCC4)c(=O)c3=O)CC2)cc1` (configuration not stated), the fraction fluorescence in grains was 33 and the inhibition is 10.7% (inactive).
With `Cc1ccccc1NC(=O)c1ccccc1NS(=O)(=O)c1cccc2cccnc12`, the fraction fluorescence in grains worked out at 11.2 and the inhibition is 46.2% (inactive).
With `Cc1ccc(S(=O)(=O)N2CC(=O)Nc3ccccc32)cc1C`, the fraction fluorescence in grains worked out at 33.9 and the inhibition was 11.1% (inactive).
`CCN(CC)CCN1C(=O)C(=O)/C(=C(/O)c2cnn(-c3ccccc3)c2C)C1c1cccs1` (configuration not stated): the fraction fluorescence in grains is 54.5 and the inhibition is -25.7% (inactive).
With `C[C@H](NC(=O)NCCc1ccccc1)C(=O)O`, the fraction fluorescence in grains stood at 5.06 and the inhibition is 70.9% (active).

Source of the values: PubChem BioAssay AID853 (Columbia University Molecular Screening Center, 2007).
